Records with an inconclusive call do not appear. Values without a mark were called inactive. Calls of active or inactive are those of the source. The call rests on the fitted dose curve; in most records, active means well fitted curve in the direction sought with a large enough effect; inconclusive means small, poorly fitted or top-dose-only effect, or another doubt; inactive means no such curve, though single readings can be large; an effect the other way counts as inactive or inconclusive.

Assay [1] can be described thus: Quantitative High-Throughput drug screen in 47 multiple myeloma cell lines against the NCATS MIPE library collection: KMS12PE_JCRB cell viability assay (AID 1918972). Further: nearly all actives have a fitted effect of over 30% in size. Further: potency means the concentration at half of the fitted maximal effect. On viability: series mostly up to about 46 µM. Put shortly:
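Luminescent ATP measurement with CellTiter-Glo gives viability, scaled between DMSO-only wells (100%) and media-only wells (0%). Cells, 500 per well, faced library compounds for 48 hours at 37C.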

A short description of assay [2]: Quantitative High-Throughput drug screen in 47 multiple myeloma cell lines against the NCATS MIPE library collection: KMS26_JCRB cell viability assay (AID 1918975). Further: nearly all actives have a fitted effect of over 45% in size. Further: potency means the concentration at half of the fitted maximal effect. Put shortly: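 We plated 500 myeloma cells per well, pinned in MIPE 4.0 compounds, and incubated for 48 hours at 37C. ATP was then quantified with CellTiter-Glo, with DMSO and media-only wells defining 100% and 0%.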

Assay [3] in a line: Quantitative High-Throughput drug screen in 47 multiple myeloma cell lines against the NCATS MIPE library collection: MMM1_PLB cell viability assay (AID 1918976). Further: potency means the concentration at half of the fitted maximal effect; nearly all actives have a fitted effect of over 35% in size. Put shortly: (§1)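 qHTS format: cells plated (500/well), pin-dosed with MIPE 4.0 compounds, kept 48 h at 37 °C. Readout was CellTiter-Glo luminescence, median RLU.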
Assay [4] in a line: Quantitative High-Throughput drug screen in 47 multiple myeloma cell lines against the NCATS MIPE library collection: MM1S_ATCC cell viability assay (AID 1918980). Further: nearly all actives have a fitted effect of over 45% in size. Further: potency means the concentration at half of the fitted maximal effect. The gist of the method:
as §1

A short description of assay [5]: Quantitative High-Throughput drug screen in 47 multiple myeloma cell lines against the NCATS MIPE library collection: MM1R_ATCC cell viability assay (AID 1918981). Further: nearly all actives have a fitted effect of over 35% in size. Further: potency means the concentration at half of the fitted maximal effect. Put shortly: as §1
The nature of assay [6]: Quantitative High-Throughput drug screen in 47 multiple myeloma cell lines against the NCATS MIPE library collection: LP1_DSMZ cell viability assay (AID 1918982). Further: nearly all actives have a fitted effect of over 35% in size. The gist of the method: as §1
Assay [7] is described as follows: Quantitative High-Throughput drug screen in 47 multiple myeloma cell lines against the NCATS MIPE library collection: KMS28PE_JCRB cell viability assay (AID 1918983). Further: nearly all actives have a fitted effect of over 35% in size. Further: potency means the concentration at half of the fitted maximal effect. Put shortly: as §1
Assay [8] in a line: Quantitative High-Throughput drug screen in 47 multiple myeloma cell lines against the NCATS MIPE library collection: L363_DSMZ cell viability assay (AID 1918984). Further: nearly all actives have a fitted effect of over 40% in size. Further: potency means the concentration at half of the fitted maximal effect. Put shortly: as §1
Assay [9] can be described thus: Quantitative High-Throughput drug screen in 47 multiple myeloma cell lines against the NCATS MIPE library collection: KMS34_JCRB cell viability assay (AID 1918985). Further: nearly all actives have a fitted effect of over 40% in size. Further: potency means the concentration at half of the fitted maximal effect. Put shortly:
as §1

Assay [10] can be described thus: Quantitative High-Throughput drug screen in 47 multiple myeloma cell lines against the NCATS MIPE library collection: SKMM1_PLB cell viability assay (AID 1919863). Further: nearly all actives have a fitted effect of over 35% in size. Further: potency means the concentration at half of the fitted maximal effect. On viability: series mostly up to about 46 µM. The conditions noted are these: SKMM1 myeloma viability, CellTiter-Glo ATP, 48 h; viability: stronger effect = lower value. The gist of the method: as §1
A short description of assay [11]: Quantitative High-Throughput drug screen in 47 multiple myeloma cell lines against the NCATS MIPE library collection: U266_ATCC cell viability assay (AID 1919864). Further: nearly all actives have a fitted effect of over 35% in size. Further: potency means the concentration at half of the fitted maximal effect. The gist of the method:
as §1

A short description of assay [12]: Quantitative High-Throughput drug screen in 47 multiple myeloma cell lines against the NCATS MIPE library collection: XG6_PLB cell viability assay (AID 1919865). Further: nearly all actives have a fitted effect of over 40% in size. Further: potency means the concentration at half of the fitted maximal effect. The gist of the method: as §1
Assay [13] in a line: Quantitative High-Throughput drug screen in 47 multiple myeloma cell lines against the NCATS MIPE library collection: NCIH929_DSMZ cell viability assay (AID 1918978). Further: nearly all actives have a fitted effect of over 35% in size. Further: potency means the concentration at half of the fitted maximal effect. Put shortly:
as §1

The nature of assay [14]: Quantitative High-Throughput drug screen in 47 multiple myeloma cell lines against the NCATS MIPE library collection: OCIMY7_PLB cell viability assay (AID 1918987). Further: nearly all actives have a fitted effect of over 65% in size. Further: potency means the concentration at half of the fitted maximal effect. The gist of the method: as §1
A short description of assay [15]: Quantitative High-Throughput drug screen in 47 multiple myeloma cell lines against the NCATS MIPE library collection: MOLP8_DSMZ cell viability assay (AID 1918977). Further: nearly all actives have a fitted effect of over 45% in size. Further: potency means the concentration at half of the fitted maximal effect. The gist of the method: as §1
Assay [16] can be described thus: Quantitative High-Throughput drug screen in 47 multiple myeloma cell lines against the NCATS MIPE library collection: OCIMY1_PLB cell viability assay (AID 1918979). The gist of the method:
as §1

Assay [17] can be described thus: Quantitative High-Throughput drug screen in 47 multiple myeloma cell lines against the NCATS MIPE library collection: OPM1_PLB cell viability assay (AID 1918989). Further: nearly all actives have a fitted effect of over 40% in size. Further: potency means the concentration at half of the fitted maximal effect. Put shortly:
as §1

Assay [18] can be described thus: Quantitative High-Throughput drug screen in 47 multiple myeloma cell lines against the NCATS MIPE library collection: OCIMY5_PLB cell viability assay (AID 1918988). Further: nearly all actives have a fitted effect of over 65% in size. Further: potency means the concentration at half of the fitted maximal effect. The gist of the method:
as §1

In the case of `COc1c2occc2cc2ccc(=O)oc12`, the Potency result in assay [1], in [2], in [5], in [6], in [7] and in assay [8] was “inactive” in each case. Further, the Potency entry in assay [9], in assay [11] and in assay [12] was “inactive” each time. The figures for the Potency in assay [3] and in [4] were 1.32 µM (active) and 18.7 µM (active), respectively. Also, the viability in [10] is 118%.

With `COC1=C(OC)C(=O)C(CCCCCCCCCCO)=C(C)C1=O`, the Potency in assay [1] is 18.7 µM (active); in assay [2], 23.5 µM (active); in [3], 20.9 µM (active); in assay [13], 23.5 µM (active); in assay [7], 14.8 µM (active); in [8], 14.8 µM (active). Besides, the Potency is 16.6 µM (active) in [14] and 20.9 µM (active) in [12].

As for `CC(=O)NC[C@H]1CN(c2ccc(N3CCOCC3)c(F)c2)C(=O)O1`, the Potency result in assay [1], in [2], in assay [16], in [5], in assay [7] and in [9] was “inactive” throughout. Also, the Potency entry in [11] and in [12] was “inactive” throughout. For the same molecule, the Potency was 4.69 µM (active) in assay [3], 7.43 µM (active) in assay [15], 8.33 µM (active) in assay [4] and 3.72 µM (active) in [10].

As for `Cc1cc2c(s1)Nc1ccccc1N=C2N1CCN(C)CC1`, the Potency result in [1], in [2], in assay [15], in assay [13], in assay [5] and in assay [6] was “inactive” in each case. Further, the Potency result in assay [7], in [9], in [11] and in [12] was “inactive” in each case. The viability in [10] is 120%.

In the case of `NNc1nncc2ccccc12`, the Potency result in assay [1], in assay [2], in [4], in [5], in [6] and in [7] was “inactive” in each case. The Potency result in assay [8], in assay [9], in assay [14], in assay [17], in [11] and in assay [12] was “inactive” each time. Also, in assay [3], the Potency was 20.9 µM (active). In addition, the viability in assay [10] is 116%.

For `Nc1cc(C(Cl)=C(Cl)Cl)c(S(N)(=O)=O)cc1S(N)(=O)=O`, the Potency entry in assay [1], in assay [2], in [15], in assay [13], in assay [16] and in assay [5] was “inactive” throughout. In addition, the Potency entry in assay [6], in [7], in assay [9], in assay [17] and in assay [11] was “inactive” throughout. In addition, the Potency in assay [4] is 0.059 µM (active); in [14] it was 11.8 µM (active); in assay [12] it was 11.8 µM (active).

As to `O=P(O)(O)C(O)(Cn1ccnc1)P(=O)(O)O`, the Potency entry in assay [1], in [2], in [15], in assay [13], in assay [5] and in [6] was “inactive” each time. The Potency result in assay [7], in assay [8], in [18], in assay [17] and in [12] was “inactive” throughout. In [10], the viability is 138%.

For `COc1ccccc1N1CCN(CCN(C(=O)C2CCCCC2)c2ccccn2)CC1`, the Potency in assay [1] is 18.7 µM (active); in [13], 8.33 µM (active); in [14], 7.43 µM (active); in assay [12], 1.48 µM (active). The Potency entry in assay [2], in [15], in assay [6], in assay [9] and in [17] was “inactive” throughout. Moreover, the viability in [10] is 126%.

With `CCCCCCCCOc1ccccc1C(=O)Nc1ccc(C(=O)OCC[N+](C)(CC)CC)cc1`, the Potency is 4.69 µM (active) in assay [1]; 16.6 µM (active) in [2]; 16.6 µM (active) in [3]; 20.9 µM (active) in assay [15]; 20.9 µM (active) in [13]; 4.69 µM (active) in [8]. Further, the Potency in [9] is 23.5 µM (active); in [18] it was 20.9 µM (active); in [17] it was 18.7 µM (active); in assay [10], 26.4 µM (active); in [11], 20.9 µM (active); in [12], 16.6 µM (active).

For the molecule `Cc1cc(O)c2c(c1)C(=O)c1cc(O)cc(O)c1C2=O`, the Potency result in [1], in assay [16], in assay [8], in assay [9] and in [14] was “inactive” in each case. Moreover, the Potency is 11.8 µM (active) in assay [2], 18.7 µM (active) in [3], 10.5 µM (active) in [7] and 20.9 µM (active) in [10].

Take `C[C@H](Cn1cnc2c(N)ncnc21)OCP(=O)(O)O`: the Potency entry in assay [1], in [2], in assay [15], in assay [13], in [5] and in assay [8] was “inactive” each time. Further, the Potency entry in [9], in [18], in [17] and in [12] was “inactive” each time.

Turning to `COc1cc(C(C)=O)ccc1OCCCN1CCC(c2noc3cc(F)ccc23)CC1`, the Potency in assay [1] was 20.9 µM (active); in assay [2] it was 0.0074 µM (active); in assay [3], 18.7 µM (active); in [5], 16.6 µM (active). Besides, the Potency entry in [15] and in assay [7] was “inactive” throughout. Besides, the viability in [10] was 110%.

Usually viability stands for a read-out of living cells in per cent, often relative to untreated cells.

(Values after PubChem BioAssay (NCATS).)
